Source: the supplement of paper PMC6555819

Columns and labels:
Assay in all cases: PBM binding z-score (relative to random genomic background probes); higher = stronger binding; sequences stand for … in GC…GCGATTGACAGCGTAGAATGAAGG
[1] = tested on: RARb homodimer (NR concentration 270 nM)
In short: (§1)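 On custom Agilent 4×180K arrays, double-stranded probes with 34-nt variable regions carried direct-repeat seeds, single-nucleotide variants, half-site ablations or random human genomic background. Ligand-free nuclear receptor dimers were applied for 1 h, and binding was read with antibodies against each partner (one per run). Binding z-scores come from regression-normalized fluorescence, with the random background probes as reference.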

[2] = tested on: RARg:RXRa (NR concentration 270 nM, RXRa partner concentration 90 nM)
In short: as §1

[3] = tested on: RARg homodimer (NR concentration 270 nM)
In short: as §1

[4] = tested on: RXRa DBDmut IVT, anti-RXR (DBD mutation: RXRa K156A/R161A, NR concentration 90 nM)
In short: as §1

[5] = tested on: RXRa homodimer (NR concentration 180 nM)
In short: as §1

[6] = tested on: THRa:RXRa (NR concentration 90 nM, RXRa partner concentration 90 nM)
In short: as §1

[7] = tested on: THRa homodimer (NR concentration 90 nM)
In short: as §1

[8] = tested on: VDR:RXRa (NR concentration 270 nM, RXRa partner concentration 90 nM)
In short: as §1

[9] = tested on: VDR homodimer (NR concentration 270 nM)
In short: as §1

Sequence | PBM binding z-score [1] | PBM binding z-score [2] | PBM binding z-score [3] | PBM binding z-score [4] | PBM binding z-score [5] | PBM binding z-score [6] | PBM binding z-score [7] | PBM binding z-score [8] | PBM binding z-score [9]
ACTAGCAGGCCAAGTTTGTGTCACTCAAACAAAG | 0.267 | 0.00878 | 0.0859 | -0.193 | -0.545 | -0.0341 | -0.316 | -0.313 | 0.051
GCGACTGGGGCAAAGCGGGTTACCATAAGGTTGG | 0.945 | 0.446 | 0.469 | -0.587 | 0.545 | 2.47 | 0.0771 | 0.145 | -0.483
TCTAGATGGTCAAAGGTCACACACTCGAAATGCG | 4.98 | 7.31 | 5.87 | 1.9 | 8.64 | 3.96 | 1.9 | 5.33 | 2.51
GCTAGCAGGTCATTTGGGTCACTCAATGACGGGC | 3.52 | 4.5 | 4.38 | 2.82 | 4.23 | 3.74 | 1.48 | 5.92 | 3.25
TCTCGGAGGACACGAAAGGTCAAAGCTCGACATC | 5.19 | 5.82 | 6.04 | 1.63 | 5.82 | 4.18 | 1.76 | 4.67 | 2.51
ACTAGTTGGTTAGCTGAGGTCACACACAATTCGG | 4.12 | 3.62 | 3.42 | 1.62 | 3.95 | 4.7 | 5.36 | 4.03 | 3.78
TCATATAGGTAAATGCTAGGTGAAAGTTCGATCT | 1.2 | 0.926 | 0.552 | 1.97 | 1.35 | 1.75 | 0.835 | 1.22 | 0.742
ATCACTAGGTAACAAGTTCAGTGAAAGAGAGGAC | 1.82 | 1.45 | 1.49 | 1.12 | 0.815 | 1.54 | 0.852 | 1.6 | 2.7
AGTTACGGGTCAACGAGGTTATAGCACGCGTATA | 3.88 | 5.45 | 5.57 | 2.14 | 6.14 | 3.97 | 1.18 | 7.65 | 3.49
CGACCAAGGTCAAGGTCAGTGAAAGAGACTCGAA | 4.91 | 6.66 | 7.49 | 3.4 | 6.54 | 4.31 | 2.79 | 4.82 | 2.52
TTCCCAAGGTGAGCTGAGGTCGTTGATCCAACTC | 1.95 | 1.28 | 0.949 | 0.117 | 1.34 | 4.52 | 2.4 | 4.13 | 2.61
ATCTGTAGGTTAGCTGGGGTCATTCAGACTAGGC | 3.81 | 4.01 | 3.04 | 1.83 | 5.13 | 5.16 | 3.21 | 6.14 | 5.38
TCATATAGGTAATACAGGTCAAAGTCGGCATCTA | 3.29 | 2.91 | 2.37 | 2.04 | 3.63 | 2.71 | 1.24 | 4.07 | 2.13
TAGACAGGGTCAAAGGCCAGAGTACGAATGTCGA | 3.3 | 5.52 | 4.86 | 2.49 | 6.9 | 3.23 | 0.292 | 4.73 | 2.18
AATACATGGTCATCGTAGGCCAGAGTACGCACAG | 0.899 | 0.696 | 1.26 | -0.177 | 0.994 | 1.25 | -0.339 | 0.347 | 0.322
GCTTGTAGATCAAGGTCAAGAAAGACTAAGCTAA | 3.18 | 3.61 | 3.42 | 1.03 | 3.6 | 3.36 | 1.74 | 2.67 | 1.37
TCAGACAAGTGAAGGTAACTCAGGTACGCAGTCG | -0.322 | 0.211 | 0.249 | 1.1 | 0.825 | 1.1 | -0.375 | 0.46 | -0.0282
GCGACTGGGGCATCAGCAGGTTACCCTAACTTAA | 0.901 | 0.748 | 0.106 | -0.65 | 0.381 | 1.29 | 0.628 | -0.249 | -0.558
ATATGTAGGTTAGCTGGGGTCATTAAGACTAGGC | 3.6 | 3.87 | 3.03 | 1.83 | 5.15 | 5.26 | 3 | 5.83 | 4.98
ACTAGCAGGCCAAGCTTGGGTCACTCAAACAAAG | 2.07 | 2.09 | 1.49 | -0.187 | 0.849 | 2.18 | 0.602 | 0.122 | -0.227
TAGCCAAGGTCATGCGGGCCAGTATAGTGTCGGC | 4.42 | 5.81 | 5.79 | 2.88 | 5.47 | 4.14 | 2.91 | 5.15 | 3.39
AGAACGAGGGCACGCTGAGTTGATCGCAGAGTAG | 1.14 | 2.19 | 2.41 | 1.74 | 1.27 | 1.85 | -0.239 | 2.12 | 1.73
CCTGCTAGGTCATGCTCAGCTAATCTACAGTATG | 2.76 | 3.89 | 4.39 | 2.05 | 2.4 | 2.57 | 0.87 | 1.33 | 0.178
ATCTCTAGGTAAAGTTCTGTGAAAGATCGATAGA | -0.0506 | 0.0649 | 0.264 | 0.162 | -0.238 | 0.488 | 0.369 | 0.335 | 0.0394
CCTCTTAGTTGACCATAAGGGCAACCGAAGCTCG | 2.25 | 1.17 | 1.15 | 0.285 | 0.712 | 2.07 | 1.59 | 0.969 | 0.985
CCTTACGGGTCACTCCAGGTTATTGCATCGGAGT | 3 | 4.17 | 3.98 | 1.4 | 3.97 | 4.94 | 0.878 | 4.46 | 1.95
